Data reported in PubChem BioAssay (NCATS).
Inconclusive results are not listed. Calls of active or inactive are those of the source. Unless noted, the call rests on the fitted dose curve; in most records, active means well fitted curve in the direction sought with a large enough effect; inconclusive means small, poorly fitted or top-dose-only effect, or another doubt; inactive means no such curve, though single readings can be large; an effect the other way counts as inactive or inconclusive.

How the values were obtained:
[1] = target: Cytochrome P450 3A4 (Homo sapiens) (UniProt P08684); test: qHTS Assay for Activators of Cytochrome P450 3A4 (AID 885); further: nearly all actives have a fitted effect of over 65% in size
Outline: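 Steps: enzyme/substrate mix dispensed; compound added, 10 min RT; NADPH regeneration solution added, 60 min RT; luciferin detection buffer stops reaction; 20 min later luminescence measured.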

[2] = Confirmation and Secondary Assay for Modulators of Hemoglobin Beta Chain Splicing at IVS2 705 locus (AID 930);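 further: HeLa cells stably expressing the EGFP-705 splicing reporter; GFP fluorescence per well restored by corrected splicing of the IVS2-705 intron in EGFP; % of control where 0% means no effect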
Outline: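 Assay measures total GFP intensity per well in HeLa EGFP-705 cells after 2 days with compound; mis-splicing normally truncates EGFP, so fluorescence indicates corrected splicing.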

[3] = qHTS Assay for Lipid Storage Modulators (AID 1519; calls by dose curve; on activity change, negative = inhibition: on the % scale 0 is the no-effect control and ±100 the full control effect); conditions: Drosophila S3 cells, BODIPY lipid droplet/cell ratio, laser cytometry, cells loaded with oleic acid
Outline: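 Cells seeded at 5,000 per well were treated with compounds over a concentration series and loaded with oleic acid (400 uM, as added). Lipid droplet fluorescence (488 nm excitation, 500-530 nm channel) was read by laser-scanning cytometry and normalized to 20 uM Triacsin C.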

[4] = target: ATP-dependent 6-phosphofructokinase (Trypanosoma brucei brucei) (UniProt O15648); test: qHTS Assay to Find Inhibitors of T. brucei phosphofructokinase: hit validation (AID 492961);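 further: luminescence reports ADP formed as PFK phosphorylates fructose-6-phosphate with ATP; on the % scale 0 is the no-effect control and ±100 the full control effect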
Outline: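 Measures ADP output of PFK (1.25 nM) at 0.1 mM ATP, 0.5 mM F6P, pH 8.0 TEA buffer with 5 mM MgCl2. No-enzyme wells define full inhibition; uninhibited enzyme wells define zero.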

[5] = target: Ubiquitin carboxyl-terminal hydrolase 1 (Homo sapiens) (UniProt O94782); test: Inhibitors of USP1/UAF1: Pilot qHTS (AID 504865);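 further: rhodamine fluorescence freed from ubiquitin-rhodamine substrate followed over time; top concentration of the series differs between compounds; on the % scale 0 is the no-effect control and ±100 the full control effect; nearly all actives have a fitted effect of over 35% in size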
Outline: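 Kinetic fluorescence assay: 1nM USP1/UAF1, 15 min compound preincubation, then 150nM Ub-Rho; 480/540 nm.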

[6] = target: Luciferin 4-monooxygenase (Photinus pyralis) (UniProt P08659); test: Biochemical firefly luciferase enzyme assay for NPC (AID 624030);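 further: purified P. pyralis luciferase at 10 nM with luciferin and ATP substrate; 0% = DMSO and -100% = full luciferase inhibition by PTC124 control; nearly all actives have a fitted effect of over 70% in size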
Outline: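 Direct inhibition of firefly luciferase enzyme (10 nM final, 50 mM Tris Acetate) assessed by luminescence within 5 minutes. Percent activity scaled between DMSO and PTC124 positive control, with concentration-effect curves classified by fit quality and response.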

[7] = S16 Schwann cell viability assay (CellTiter-Glo assay) (AID 624031);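 further: native untransfected S16 rat Schwann cells; cellular ATP luminescence as a viability measure; plate controls were DMSO-treated cells for no effect and cell-free wells for full effect; nearly all actives have a fitted effect of over 70% in size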
Outline: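 Concentration-effect curves come from CellTiter-Glo luminescence of S16 rat Schwann cells after 24 h compound exposure. Each reading was normalized to DMSO wells (0%) and wells without cells, and curves were ranked by r2 and response magnitude.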

[8] = S16 Schwann cell PMP22 intronic element firefly luciferase assay (AID 624032);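 further: plate controls were DMSO for no effect and PTC124 positive control mean for full effect; nearly all actives have a fitted effect of over 30% in size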
Outline: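 Luciferase reporter of PMP22 intronic-element expression in stably transfected S16 rat Schwann cells, read by ONE-Glo luminescence after 24 h compound exposure at 37 C. Activity scaled between DMSO (0%) and positive-control PTC124; concentration-effect curves quality-classified.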

[9] = S16 Schwann cell PMP22 intronic element beta-lactamase assay (AID 624044; calls by dose curve;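 further: 0% = DMSO and -100% = potassium clavulanate positive control; nearly all actives have a fitted effect of over 15% in size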)
Outline: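 Rat S16 Schwann cells with beta-Lac driven by a PMP22 intronic element, compound-treated 24 h at 37 °C. LiveBLAzer FRET B/G read: 460 nm normalized to potassium clavulanate vs DMSO; 535 nm FRET as viability; concentration-effect curves classified.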

[10] = qHTS profiling for inhibitors of Plasmodium falciparum proliferation (AID 504749); further: nearly all actives have a fitted effect of over 60% in size; further: potency means the concentration at half of the fitted maximal effect; conditions: P. falciparum in erythrocytes, SYBR Green DNA, 72 h; parasite line B
Outline: (§1)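 Three-day growth assay of blood-stage parasites in erythrocytes (0.3% parasitemia, 2.5% hematocrit) at 37 C, 5% CO2, quantified by SYBR Green DNA staining after overnight detergent lysis.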

3D7 = test: as above; conditions: P. falciparum in erythrocytes, SYBR Green DNA, 72 h; series mostly up to 12.8 µM
Outline: as §1

7G8 = test: as above; conditions: P. falciparum in erythrocytes, SYBR Green DNA, 72 h; series mostly up to 12.8 µM
Outline: as §1

AA1029 = test: as above; conditions: P. falciparum in erythrocytes, SYBR Green DNA, 72 h; series mostly up to 12.8 µM
Outline: as §1

AS120 = test: as above; conditions: P. falciparum in erythrocytes, SYBR Green DNA, 72 h; series mostly up to 12.8 µM
Outline: as §1

ATS189 = test: as above; conditions: P. falciparum in erythrocytes, SYBR Green DNA, 72 h; series mostly up to 12.8 µM
Outline: as §1

ATS95 = test: as above; conditions: P. falciparum in erythrocytes, SYBR Green DNA, 72 h; series mostly up to 12.8 µM
Outline: as §1

C2A = test: as above; conditions: P. falciparum in erythrocytes, SYBR Green DNA, 72 h; series mostly up to 12.8 µM
Outline: as §1

CP185 = test: as above; conditions: P. falciparum in erythrocytes, SYBR Green DNA, 72 h; series mostly up to 12.8 µM
Outline: as §1

CP191 = test: as above; conditions: P. falciparum in erythrocytes, SYBR Green DNA, 72 h; series mostly up to 12.8 µM
Outline: as §1

CP192 = test: as above; conditions: P. falciparum in erythrocytes, SYBR Green DNA, 72 h; series mostly up to 12.8 µM
Outline: as §1

CP194 = test: as above; conditions: P. falciparum in erythrocytes, SYBR Green DNA, 72 h; series mostly up to 12.8 µM
Outline: as §1

CP201 = test: as above; conditions: P. falciparum in erythrocytes, SYBR Green DNA, 72 h; series mostly up to 12.8 µM
Outline: as §1

CP203 = test: as above; conditions: P. falciparum in erythrocytes, SYBR Green DNA, 72 h; series mostly up to 12.8 µM
Outline: as §1

CP211 = test: as above; conditions: P. falciparum in erythrocytes, SYBR Green DNA, 72 h; series mostly up to 12.8 µM
Outline: as §1

CP215 = test: as above; conditions: P. falciparum in erythrocytes, SYBR Green DNA, 72 h; series mostly up to 12.8 µM
Outline: as §1

CP217 = test: as above; conditions: P. falciparum in erythrocytes, SYBR Green DNA, 72 h; series mostly up to 12.8 µM
Outline: as §1

CP237 = test: as above; conditions: P. falciparum in erythrocytes, SYBR Green DNA, 72 h; series mostly up to 12.8 µM
Outline: as §1

CP238 = test: as above; conditions: P. falciparum in erythrocytes, SYBR Green DNA, 72 h; series mostly up to 12.8 µM
Outline: as §1

CP247 = test: as above; conditions: P. falciparum in erythrocytes, SYBR Green DNA, 72 h; series mostly up to 12.8 µM
Outline: as §1

CP250 = test: as above; conditions: P. falciparum in erythrocytes, SYBR Green DNA, 72 h; series mostly up to 12.8 µM
Outline: as §1

CP252 = test: as above; conditions: P. falciparum in erythrocytes, SYBR Green DNA, 72 h; series mostly up to 12.8 µM
Outline: as §1

CP256 = test: as above; conditions: P. falciparum in erythrocytes, SYBR Green DNA, 72 h; series mostly up to 12.8 µM
Outline: as §1

CP260 = test: as above; conditions: P. falciparum in erythrocytes, SYBR Green DNA, 72 h; series mostly up to 12.8 µM
Outline: as §1

CP262 = test: as above; conditions: P. falciparum in erythrocytes, SYBR Green DNA, 72 h; series mostly up to 12.8 µM
Outline: as §1

CP265 = test: as above; conditions: P. falciparum in erythrocytes, SYBR Green DNA, 72 h; series mostly up to 12.8 µM
Outline: as §1

CP266 = test: as above; conditions: P. falciparum in erythrocytes, SYBR Green DNA, 72 h; series mostly up to 12.8 µM
Outline: as §1

CP268 = test: as above; conditions: P. falciparum in erythrocytes, SYBR Green DNA, 72 h; series mostly up to 12.8 µM
Outline: as §1

CP269 = test: as above; conditions: P. falciparum in erythrocytes, SYBR Green DNA, 72 h; series mostly up to 12.8 µM
Outline: as §1

CP286 = test: as above; conditions: P. falciparum in erythrocytes, SYBR Green DNA, 72 h; series mostly up to 12.8 µM
Outline: as §1

CP291 = test: as above; conditions: P. falciparum in erythrocytes, SYBR Green DNA, 72 h; series mostly up to 12.8 µM
Outline: as §1

CP297 = test: as above; conditions: P. falciparum in erythrocytes, SYBR Green DNA, 72 h; series mostly up to 12.8 µM
Outline: as §1

CP305 = test: as above; conditions: P. falciparum in erythrocytes, SYBR Green DNA, 72 h; series mostly up to 12.8 µM
Outline: as §1

CP315 = test: as above; conditions: P. falciparum in erythrocytes, SYBR Green DNA, 72 h; series mostly up to 12.8 µM
Outline: as §1

CP325 = test: as above; conditions: P. falciparum in erythrocytes, SYBR Green DNA, 72 h; series mostly up to 12.8 µM
Outline: as §1

CP329 = test: as above; conditions: P. falciparum in erythrocytes, SYBR Green DNA, 72 h; series mostly up to 12.8 µM
Outline: as §1

DFO2036 = test: as above; conditions: P. falciparum in erythrocytes, SYBR Green DNA, 72 h; series mostly up to 12.8 µM
Outline: as §1

DIV14 = test: as above; conditions: P. falciparum in erythrocytes, SYBR Green DNA, 72 h; series mostly up to 12.8 µM
Outline: as §1

DIV17 = test: as above; conditions: P. falciparum in erythrocytes, SYBR Green DNA, 72 h; series mostly up to 12.8 µM
Outline: as §1

DIV30 = test: as above; conditions: P. falciparum in erythrocytes, SYBR Green DNA, 72 h; series mostly up to 12.8 µM
Outline: as §1

Dd2 = test: as above; conditions: P. falciparum in erythrocytes, SYBR Green DNA, 72 h; series mostly up to 12.8 µM
Outline: as §1

ECU = test: as above; conditions: P. falciparum in erythrocytes, SYBR Green DNA, 72 h; series mostly up to 12.8 µM
Outline: as §1

FAB9 = test: as above; conditions: P. falciparum in erythrocytes, SYBR Green DNA, 72 h; series mostly up to 12.8 µM
Outline: as §1

GB4 = test: as above; conditions: P. falciparum in erythrocytes, SYBR Green DNA, 72 h; series mostly up to 12.8 µM
Outline: as §1

HB3 = test: as above; conditions: P. falciparum in erythrocytes, SYBR Green DNA, 72 h; series mostly up to 12.8 µM
Outline: as §1

ICS = test: as above; conditions: P. falciparum in erythrocytes, SYBR Green DNA, 72 h; series mostly up to 12.8 µM
Outline: as §1

JCK = test: as above; conditions: P. falciparum in erythrocytes, SYBR Green DNA, 72 h; series mostly up to 12.8 µM
Outline: as §1

N140 = test: as above; conditions: P. falciparum in erythrocytes, SYBR Green DNA, 72 h; series mostly up to 12.8 µM
Outline: as §1

P93_24 = test: as above; conditions: P. falciparum in erythrocytes, SYBR Green DNA, 72 h; series mostly up to 12.8 µM
Outline: as §1

P94_40 = test: as above; conditions: P. falciparum in erythrocytes, SYBR Green DNA, 72 h; series mostly up to 12.8 µM
Outline: as §1

PAD = test: as above; conditions: P. falciparum in erythrocytes, SYBR Green DNA, 72 h; series mostly up to 12.8 µM
Outline: as §1

PC15 = test: as above; conditions: P. falciparum in erythrocytes, SYBR Green DNA, 72 h; series mostly up to 12.8 µM
Outline: as §1

PC26 = test: as above; conditions: P. falciparum in erythrocytes, SYBR Green DNA, 72 h; series mostly up to 12.8 µM
Outline: as §1

PC49 = test: as above; conditions: P. falciparum in erythrocytes, SYBR Green DNA, 72 h; series mostly up to 12.8 µM
Outline: as §1

SC27B = test: as above; conditions: P. falciparum in erythrocytes, SYBR Green DNA, 72 h; series mostly up to 12.8 µM
Outline: as §1

TAB113 = test: as above; conditions: P. falciparum in erythrocytes, SYBR Green DNA, 72 h; series mostly up to 12.8 µM
Outline: as §1

TAB165 = test: as above; conditions: P. falciparum in erythrocytes, SYBR Green DNA, 72 h; series mostly up to 12.8 µM
Outline: as §1

Sequence of Cytochrome P450 3A4 (Homo sapiens) (P08684 whole entry, looked up): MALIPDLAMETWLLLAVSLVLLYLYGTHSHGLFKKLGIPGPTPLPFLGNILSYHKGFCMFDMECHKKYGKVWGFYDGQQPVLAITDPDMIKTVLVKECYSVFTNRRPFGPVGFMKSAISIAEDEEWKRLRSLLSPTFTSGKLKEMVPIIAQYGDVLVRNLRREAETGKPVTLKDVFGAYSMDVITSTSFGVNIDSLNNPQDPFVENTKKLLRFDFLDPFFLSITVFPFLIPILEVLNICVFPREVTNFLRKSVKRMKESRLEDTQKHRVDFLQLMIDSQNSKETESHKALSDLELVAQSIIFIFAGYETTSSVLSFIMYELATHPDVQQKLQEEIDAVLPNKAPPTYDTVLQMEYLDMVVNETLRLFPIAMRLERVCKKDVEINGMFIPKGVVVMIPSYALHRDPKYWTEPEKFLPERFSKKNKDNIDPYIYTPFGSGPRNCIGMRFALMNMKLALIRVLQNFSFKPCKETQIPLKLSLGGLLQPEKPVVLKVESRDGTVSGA
Sequence of Ubiquitin carboxyl-terminal hydrolase 1 (Homo sapiens) (O94782 whole entry, looked up): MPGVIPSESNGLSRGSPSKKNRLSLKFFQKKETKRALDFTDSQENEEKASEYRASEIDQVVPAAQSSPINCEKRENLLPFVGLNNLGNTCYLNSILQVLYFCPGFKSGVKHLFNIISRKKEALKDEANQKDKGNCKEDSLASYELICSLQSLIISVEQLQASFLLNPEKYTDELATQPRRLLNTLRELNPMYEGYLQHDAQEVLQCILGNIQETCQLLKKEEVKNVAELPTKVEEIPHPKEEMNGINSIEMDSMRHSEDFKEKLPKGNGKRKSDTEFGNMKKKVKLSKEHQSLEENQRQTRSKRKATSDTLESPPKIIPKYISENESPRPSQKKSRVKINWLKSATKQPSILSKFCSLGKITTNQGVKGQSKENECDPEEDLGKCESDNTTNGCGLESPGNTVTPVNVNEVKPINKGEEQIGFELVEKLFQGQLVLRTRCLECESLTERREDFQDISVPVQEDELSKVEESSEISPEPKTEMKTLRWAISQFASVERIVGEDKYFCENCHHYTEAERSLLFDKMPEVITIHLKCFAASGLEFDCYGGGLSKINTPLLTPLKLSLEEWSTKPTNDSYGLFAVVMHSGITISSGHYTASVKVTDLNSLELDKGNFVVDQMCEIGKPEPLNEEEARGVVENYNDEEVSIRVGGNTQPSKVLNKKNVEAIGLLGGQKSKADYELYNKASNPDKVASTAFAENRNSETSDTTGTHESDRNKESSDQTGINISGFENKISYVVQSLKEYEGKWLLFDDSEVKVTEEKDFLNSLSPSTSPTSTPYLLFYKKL
Sequence of ATP-dependent 6-phosphofructokinase (Trypanosoma brucei brucei) (O15648 whole entry, looked up): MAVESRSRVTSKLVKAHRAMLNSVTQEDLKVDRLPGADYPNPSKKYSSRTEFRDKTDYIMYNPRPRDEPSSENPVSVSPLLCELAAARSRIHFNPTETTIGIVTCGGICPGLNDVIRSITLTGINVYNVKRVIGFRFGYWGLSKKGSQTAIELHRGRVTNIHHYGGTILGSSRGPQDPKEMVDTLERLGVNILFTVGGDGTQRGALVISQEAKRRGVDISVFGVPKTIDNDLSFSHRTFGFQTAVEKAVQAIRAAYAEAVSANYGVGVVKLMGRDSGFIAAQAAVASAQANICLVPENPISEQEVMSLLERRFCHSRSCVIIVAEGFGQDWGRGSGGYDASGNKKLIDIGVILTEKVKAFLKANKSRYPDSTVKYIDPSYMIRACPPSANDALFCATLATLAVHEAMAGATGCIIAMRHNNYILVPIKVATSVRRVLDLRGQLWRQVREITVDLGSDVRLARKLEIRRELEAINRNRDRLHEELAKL
Sequence of Luciferin 4-monooxygenase (Photinus pyralis) (P08659 whole entry, looked up): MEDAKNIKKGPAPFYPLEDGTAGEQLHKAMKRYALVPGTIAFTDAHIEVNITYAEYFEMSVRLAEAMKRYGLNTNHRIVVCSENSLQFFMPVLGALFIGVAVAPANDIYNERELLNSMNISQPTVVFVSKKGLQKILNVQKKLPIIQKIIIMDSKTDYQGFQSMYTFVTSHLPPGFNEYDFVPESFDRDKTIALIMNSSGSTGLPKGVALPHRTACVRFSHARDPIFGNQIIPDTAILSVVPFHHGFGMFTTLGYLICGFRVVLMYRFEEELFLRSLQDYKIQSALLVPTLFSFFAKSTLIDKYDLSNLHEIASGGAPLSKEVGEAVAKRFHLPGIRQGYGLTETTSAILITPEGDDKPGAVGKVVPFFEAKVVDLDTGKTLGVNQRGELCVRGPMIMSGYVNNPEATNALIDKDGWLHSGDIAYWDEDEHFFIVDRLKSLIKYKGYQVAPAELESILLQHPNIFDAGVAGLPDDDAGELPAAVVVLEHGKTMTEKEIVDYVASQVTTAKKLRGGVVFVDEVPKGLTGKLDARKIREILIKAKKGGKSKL

CCC1OC(=O)C(C)[C@@H](O[C@H]2C[C@@](C)(OC)C(O)C(C)O2)C(C)[C@@H](O[C@@H]2OC(C)CC(N(C)C)C2O)[C@@](C)(O)CC(C)C(=O)[C@@H](C)C(O)[C@]1(C)O (stereo partly drawn)
15.2%: max response ([3]; measured here: cell count channel max response)
active: Potency [10] 11.2 µM
17.2%: max response ([3]; measured here: lipid channel max response)
inactive: Potency [1] | Potency [2] | activity change, negative = inhibition ([3]; at 57.5 µM (top of the series)) -1.12% | outcome [4] | Potency [5] | Potency [6] | outcome [7] | Potency [8] | Potency [9] | Potency (3D7) | Potency (7G8) | Potency (AA1029) | Potency (AS120) | Potency (ATS189) | Potency (ATS95) | Potency (C2A) | Potency (CP185) | Potency (CP191) | Potency (CP192) | Potency (CP194) | Potency (CP201) | Potency (CP203) | Potency (CP211) | Potency (CP215) | Potency (CP217) | Potency (CP237) | Potency (CP238) | Potency (CP247) | Potency (CP250) | Potency (CP252) | Potency (CP256) | Potency (CP260) | Potency (CP262) | Potency (CP265) | Potency (CP266) | Potency (CP268) | Potency (CP269) | Potency (CP286) | Potency (CP291) | Potency (CP297) | Potency (CP305) | Potency (CP315) | Potency (CP325) | Potency (CP329) | Potency (DFO2036) | Potency (DIV14) | Potency (DIV17) | Potency (DIV30) | Potency (Dd2) | Potency (ECU) | Potency (FAB9) | Potency (GB4) | Potency (HB3) | Potency (ICS) | Potency (JCK) | Potency (N140) | Potency (P93_24) | Potency (P94_40) | Potency (PAD) | Potency (PC15) | Potency (PC26) | Potency (PC49) | Potency (SC27B) | Potency (TAB113) | Potency (TAB165)
